# PubChem BioAssay (NCI)
# The panel holds about 83,000 compounds, 20% with a hit somewhere; the sample as a whole holds those more often.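 Activity criterion: percent growth below 10, measured after cells in 96-well plates were exposed to a single compound concentration for 48 hours.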 The source made the active and inactive calls.
# Test system: NCI-H322M lung
# Assay: NCI-60 one-dose screen, 48 h (100 = growth as untreated, 0 = no growth, -100 = all killed)
# Details: 10 µM unless noted
row,Compound,growth
1,O=c1oc2c(cnc3ccccc32)cc1-c1cccc(Cl)c1,104% (inactive)
2,CCOC(=O)c1c(C)nc2c(c1N)C(=O)C(=O)N2Cc1ccc(OC)cc1,99.5% (inactive)
3,CCNC(=O)N1CCc2c(Br)c3c(c(OC)c2C1Cc1ccc(OC)cc1)OCO3 (stereo not given),52.9% (inactive)
4,COc1cc2c(c(OC)c1OC)CCC(c1cccc(C(=O)Nc3ccc(Br)cc3)c1)O2 (stereo not given),50% (inactive)
5,OC1CSSC1Cn1cnc2c(Nc3ccc(OCc4cccc(F)c4)c(Cl)c3)ncnc21 (stereo not given),-27.8% (active)
6,Cc1ccc(OCCOCCOCCOc2ccc(C)n(O)c2=S)c(=S)n1O,40.6% (inactive)
7,C=CN(C(=O)N1CCN(c2cc3c(cc2F)c(=O)c(C(=O)O)cn3C2CC2)CC1)c1nc(-c2ccc(Cl)cc2)cs1,69.4% (inactive)
8,C#CCOc1cccc(Nc2ncnc3cc(NC(=O)CCl)ccc23)c1,-13.9% (active)
9,Cc1nc2ccccc2c(/C=C/c2ccc(F)cc2)c1C(=O)/C=C/c1ccccc1,37.7% (inactive)
10,COc1cc(/C=C/C(=O)N2CCN(C(=O)c3cc(OC)c(OC)c(OC)c3)CC2)ccc1OCCCOc1cc2c(cc1OC)C(=O)N1CCC[C@H]1C=N2,-5.89% (active)
11,O=C(NC1CCC(Br)CC1)C1CCCC(S(=O)(=O)NC2CCCCC2)C1 (stereo not given),41.9% [25 µM] (inactive)
12,COc1cc(/C=C/c2cn[nH]c2-c2ccc(C)cc2)cc(OC)c1OC,56.7% (inactive)
13,COc1ccc(C/C(C)=C(\c2ccc(Cl)cc2)c2ccc(OCCN3CCCC3)cc2)cc1,91.6% (inactive)
14,CN(C)Cc1ccc(NC(=O)c2cncc(C#Cc3cnc(N)c4ncccc34)c2)cc1C(F)(F)F,97% (inactive)
15,COC(=O)c1c(C)nc(C)c2c1C(=O)C=C(NCc1ccccc1)C2=O,92.5% (inactive)
16,N#CSc1c[nH]c2ccc(/C=C/C(=O)/C=C(O)/C=C/c3ccc4[nH]cc(SC#N)c4c3)cc12,96.9% (inactive)
17,Cc1ccc(-c2nc(SCC(=O)N3CCN(c4cc5c(cc4F)c(=O)c(C(=O)O)cn5C4CC4)CC3)nc(Cl)c2C#N)cc1,101% (inactive)
18,COC(=O)/C=C1/SC(=NCc2ccccc2)N(CCc2c[nH]c3ccccc23)C1=O,98.9% (inactive)

row,Compound,growth
1,C=C(C)[C@@H]1CC[C@]2(C(=O)N3CCN(C)CC3)CC[C@]3(C)[C@H](CC[C@@H]4[C@@](C)(CCC(=O)O)[C@H](C(=C)C)CC[C@]43C)[C@@H]12,98.5% (inactive)
2,Nc1[nH]nc2nc(-c3ccccc3)n3c4ccccc4nc3c12,93% (inactive)
3,CN1CCOCCN(C)Cc2ccc3ccc(cc3c2)CN(C)CCOCCN(C)Cc2ccc3ccc(cc3c2)C1,99.6% (inactive)
4,COc1ccc(/C=N/Nc2c3ccccc3nc3ccccc23)cc1,101% (inactive)
5,C=C1C(=O)O[C@H]2[C@H]1CC/C(CNC(=O)Cc1c[nH]c3ccccc13)=C\CC[C@@]1(C)O[C@@H]21,82.2% (inactive)
6,COc1ccc2c(c1)CC[C@@H]1[C@@H]2CC[C@]2(C)c3c(cc(C#N)c4c3sc3ccccc34)C[C@@H]12,108% (inactive)
7,O=C(c1c[nH]c2ccccc12)c1n[nH]c(=S)n1-c1ccc([N+](=O)[O-])cc1,94.7% (inactive)
8,Cc1c2cnccc2c(C)c2c1c1cc(CO)ccc1n2C,-40.2% (active)
9,COc1cc(-c2nccc3[nH]c(-c4cccc5[nH]ccc45)nc23)cc(OC)c1OC,64% (inactive)
10,Clc1ccc(-c2nc(C(Cl)Cl)nc3cc(-c4ccccc4)nn23)cc1,-50.5% (active)
11,CC1=Nc2cnc(Nc3ccc(N4CCCCC4)cc3)nc2Nc2ccccc21,75.7% (inactive)
12,CN(C)c1ccc([C@@H](C(=O)Nc2cccc([N+](=O)[O-])c2)N(C(=O)c2cc3ccccc3[nH]2)c2cccc([N+](=O)[O-])c2)cc1,95% (inactive)
13,O=C(CSc1nnnn1-c1ccccc1)Nc1ccc(Oc2ccccc2)cc1,114% (inactive)
14,COc1cc(/C=C/C(=O)c2cccc(-n3cc(-c4ccc(Cl)cc4)[nH]c3=O)c2)ccc1O,92.6% (inactive)
15,Oc1c(CN2CCC(N3CCOCC3)CC2)cc(Cc2cc(CN3CCC(N4CCOCC4)CC3)c(O)c3ncccc23)c2cccnc12,37.6% (inactive)
16,c1ccc2cc(Cn3cc(CSc4nc5ccccc5s4)nn3)ccc2c1,97.6% (inactive)
17,CN(C)Cc1cc(C(C)(C)C)cc(Br)c1O,118% (inactive)
